Among all 340,000 compounds or so, about 1,000 (0.29%) were called active. Cut-off read from the data, not from the text of the source: inconclusive = inhibition above about 27% without an active follow-up result; inactive = below that. A selection follows. Entries with a potency or affinity are not part of this list.

This experiment can be described thus: NS1A inhibition, H1N1 influenza, cell based functional assay (AID 504329). As to conditions: percent inhibition, at 12.5 µM, stronger effect = higher value.
Broadly, the inhibition is the relative decrease from the control value, in per cent. For the compound `CC1CCN(CCCNC(=O)c2cc3c(s2)-c2ccccc2OC3)CC1`, the inhibition was -6.94% (inactive).

As to `Cc1c(Cl)cccc1NC(=O)CC1Oc2ccccc2NC1=O` (stereo not given), the inhibition was -22.6% (inactive).

As for `S=C(N/N=C/c1ccc2ncccc2c1)Nc1cccnc1`, the inhibition is -1.92% (inactive).

On to `CN(C)S(=O)(=O)c1cccc(NC(=S)N/N=C/c2cc(Br)ccc2O)c1`, for which the inhibition was -4.31% (inactive).

For the compound `COc1cccc(/C=N/NC(=S)Nc2cccc(S(=O)(=O)N(C)C)c2)c1`, the inhibition is -0.6% (inactive).

As for `Oc1ccc(/C=N/NC(=S)Nc2cccnc2)cc1O`, the inhibition was -4.43% (inactive).

`COc1cc(/C=N/NC(=S)Nc2cccnc2)cc(OC)c1OC`: the inhibition was -1.86% (inactive).

As for `Fc1cccc(F)c1/C=N/NC(=S)Nc1cccnc1`, the inhibition is 4.25% (inactive).

With `Fc1ccc(/C=N/NC(=S)Nc2cccnc2)cc1`, the inhibition is -6.6% (inactive).

As to `Fc1ccc(/C=N/NC(=S)Nc2cccnc2)cc1F`, the inhibition was 5.25% (inactive).

With `O=S(=O)(c1ccccc1)N1CCN(C2CCCCCCC2)CC1`, the inhibition is -3.77% (inactive).

`CCCn1c(=O)c(C(=O)NCc2ccc3c(c2)OCO3)c(O)c2ccccc21`: the inhibition was -2.14% (inactive).

Take `COc1ccc2oc(C(=O)OCC(=O)N3CC(C)CC(C)C3)c(C)c2c1` (stereo not given): the inhibition was -0.35% (inactive).

Regarding `CSCCC(NC(=O)c1ccccc1)C(=O)NC1CCCC1` (stereo not given), the inhibition is 1.8% (inactive).

With `COC(=O)c1ccc2c(c1)C(=O)/C(=C/c1ccc(C)cc1)O2`, the inhibition was 0.65% (inactive).

On to `CC1(C)Cc2c(cnn2-c2ccccc2)C(NC(=O)CCCn2cncn2)C1` (stereo not given), for which the inhibition was 4.41% (inactive).

As for `Cc1ccccc1CN1CCC(n2nccc2NC(=O)CCCc2ccccc2)CC1`, the inhibition was -1.87% (inactive).

As to `O=C(NCc1cnn(-c2ccccc2)c1)C1CCC(=O)N(C2CC2)C1` (stereo not given), the inhibition is -1.14% (inactive).

In the case of `CC(C)C(NC(=O)C(NC(=O)C1OC2OC(C)(C)OC2C2OC(C)(C)OC12)C(C)C)C(=O)O` (stereo not given), the inhibition was 4.15% (inactive).

On to `Fc1c(F)c(F)c(/C=N/NC(=S)Nc2cccnc2)c(F)c1F`, for which the inhibition was 4.9% (inactive).

Regarding `Oc1ccc(/C=N/NC(=S)Nc2cccnc2)cc1`, the inhibition is -2.94% (inactive).

Consider `COc1ccccc1/C=N/NC(=S)Nc1cccnc1`, for which the inhibition is 2.47% (inactive).

For `COc1cccc(/C=N/NC(=S)Nc2cccnc2)c1`, the inhibition is 8.47% (inactive).

`COC(=O)c1cc(OC)c(OC)cc1NC(=O)C(C)Sc1ccc(C)cc1` (stereo not given): the inhibition is -9.85% (inactive).

For `CC1(C)C2CC=C(CN3CCC(O)CC3)C1C2` (stereo not given), the inhibition was 4.73% (inactive).

On to `O=C(Nc1ccc(Cl)cc1)Nc1ccccn1`, for which the inhibition was -13.9% (inactive).

With `COc1ccc(CNC(=O)Cn2nc(C(F)(F)F)c(Br)c2C)cc1`, the inhibition is -1.07% (inactive).

As to `Nc1ccc(NC(=S)Nc2ccccc2)cc1`, the inhibition is 8.73% (inactive).

As to `C/C(=N\NC(=O)c1ccc(Cl)cc1)c1ccccn1`, the inhibition is -5.53% (inactive).

Turning to `CCOc1ccc(OCc2ccc(C(=O)N/N=C(\C)c3ccccn3)cc2)cc1`, the inhibition is -8.32% (inactive).

For the compound `O=C(NCCNC(=O)c1ccccn1)c1ccc(F)cc1`, the inhibition is 4.55% (inactive).

Turning to `CC(C)(C)c1ccc(C(=O)NCCCNC(=O)c2ccccn2)cc1`, the inhibition is 0.93% (inactive).

In the case of `CSc1ccc(CN(C)C(=O)c2cc(Cl)c3c(c2)OCCO3)cc1`, the inhibition is 0.05% (inactive).

`Cc1ccc(C)c(S(=O)(=O)N2CCN(C(=O)CCNS(=O)(=O)c3ccc(C)c(C)c3)CC2)c1`: the inhibition was 5.37% (inactive).

`Cc1ccc2nc(-c3cccc(S(=O)(=O)N4CCCC4)c3)cn2c1`: the inhibition was -1.58% (inactive).

On to `COc1ccc(C(=O)NCCc2c[nH]c3ccccc23)cc1S(=O)(=O)N1CCCCC1C` (stereo not given), for which the inhibition was -1.05% (inactive).

With `Cc1c(-c2ccccc2)nc2ccccc2c1C(=O)Nc1ccncc1`, the inhibition is -4.14% (inactive).

For the compound `CC(C)=CCC[C@](C)(O[C@@H]1O[C@H](CO[C@@H]2OC[C@H](O[C@@H]3OC[C@@H](O)[C@H](O)[C@H]3O)[C@H](O)[C@H]2O)[C@@H](O)[C@H](O)[C@H]1O)C1CC[C@]2(C)C1[C@H](O)CC1[C@@]3(C)CC[C@H](O)C(C)(C)C3[C@@H](O)C[C@]12C` (stereo not given in full), the inhibition is -10.2% (inactive).

Regarding `CC(=O)N1CCN(c2ccc(NCc3ccc(-c4cccc(Cl)c4)o3)cc2)CC1`, the inhibition was 23.9% (inactive).

On to `CC(=O)N1CCN(c2ccc(NCc3ccc(Br)o3)cc2)CC1`, for which the inhibition is 6.1% (inactive).

As to `C=CCn1c(CC(=O)Nc2ccc(C)cc2C)nnc1SCC(=O)N1CCOCC1`, the inhibition is -7.34% (inactive).

As to `C/C(=C\c1ccccc1)CN1CCN(c2cccc(Cl)c2)CC1`, the inhibition is -1.4% (inactive).

Turning to `COc1ccc(N=Nc2nc(-c3ccccc3)c(-c3ccccc3)[nH]2)cc1`, the inhibition is 13.8% (inactive).

Take `Cc1ncc(N=Nc2ccc(F)cc2)c(-c2ccc(Cl)cc2)n1`: the inhibition was 10.6% (inactive).

Consider `Cc1ncc(N=Nc2ccccc2)c(-c2ccccc2)n1`, for which the inhibition is 23.1% (inactive).

For the compound `COc1ccc(-c2nc(C)ncc2N=Nc2ccccc2)cc1`, the inhibition was 24.1% (inactive).

Take `CSC1=N/C(=C/c2ccc(-n3cncn3)cc2)C(=O)N1`: the inhibition is 18.2% (inactive).

`CSC(=S)N/N=C(\C)c1ccccc1`: the inhibition was -5.26% (inactive).

On to `S=C(Nc1ccc2nc(-c3ccccn3)c(-c3ccccn3)nc2c1)N1CCCCC1`, for which the inhibition is -3.09% (inactive).

On to `CSC(=S)N/N=C(\C)c1ccc(Br)cc1`, for which the inhibition is -6.45% (inactive).

Regarding `CC(=NNC(=S)N1CCCCCC1)c1cccc2cccnc12`, the inhibition is 25.3% (inactive).

Consider `C/C(=N/O)c1ccccn1`, for which the inhibition is 1.41% (inactive).

For `CC(=NNC(=S)N1CC2CCC(CC2)C1)c1cccc(C)n1`, the inhibition was 23.1% (inactive).

For `CC(=NNC(=S)N1CCN(c2ccccn2)CC1)c1ccccn1`, the inhibition is 15.8% (inactive).

Turning to `Cc1cccc(C(=S)N2CCOCC2)n1`, the inhibition is -4.89% (inactive).

As to `O=C(CN1C(=O)c2ccc([N+](=O)[O-])cc2C1=O)Nc1ccccc1N1CCCC1`, the inhibition is -7.2% (inactive).

With `Cc1ccsc1/C=N/Nc1nc(=O)[nH]nc1C`, the inhibition was 12% (inactive).

Turning to `O=[N+]([O-])c1cc([N+](=O)[O-])c(Oc2ccc(Br)cc2Br)cc1NN1CCCCC1`, the inhibition was -0.23% (inactive).

With `NCCCC[C@H](N)c1nnc([C@H](CCC(=O)O)NC(=O)C2CCNCC2)o1`, the inhibition was 11.3% (inactive).

`C[C@H]1CN([C@@H](C)CO)C(=O)c2cccc(NC(=O)c3ccncc3)c2O[C@H]1CN(C)C(=O)Nc1ccccc1`: the inhibition is -10.3% (inactive).

The record behind these values is PubChem BioAssay AID504329 (Southern Research Specialized Biocontainment Screening …, 2011).
